# Data taken from PubChem BioAssay (EPA / NIEHS).
# Active and inactive are the calls of the source. How the source made its calls: active means hit-call score of the fitted dose curve at least 0.9, where 1 is the maximum; inactive means score below 0.9.
# Assay: ATG_NF_kB_CIS: Attagene CIS-FACTORIAL HepG2 Assay for human Nuclear Factor Kappa B (NF-kB) (AID 2282991)
# Conditions: HepG2 Attagene cis-factorial NF-kB reporter mRNA; actives raise or lower the signal
# Method: ATG_CIS is a cell-based, multiplexed-readout assay that uses HepG2, a human liver cell line, with measurements taken at 24 hours after chemical dosing in a 24-well plate.ATG_NF_kB_CIS is one of 52 assay component(s) measured or calculated from the ATG_CIS assay. It is designed to make measurements of mRNA induction, a form of inducible reporter, as detected with fluorescence intensity signals by Reverse transcription polymerase chain reaction (RT-PCR) and Capillary electrophoresis technology.Data from the assay component ATG_NF_kB_CIS was analyzed into 1 assay endpoint. This assay endpoint, ATG_NF_kB_CIS, was analyzed with bidirectional fitting relative to DMSO as the negative control and baseline of activity. Using a type of inducible reporter, measures of mRNA for gain or loss-of-signal activity can be used to understand the reporter gene at the transcription factor-level as they relate to the gene NFKB1. Furthermore, this assay endpoint can be referred to as a primary readout, because this assay has produced multiple assay endpoints where this one serves a reporter gene function. To generalize the intended target to other relatable targets, this assay endpoint is annotated to the dna binding intended target family, where the subfamily is NF-kappa B.
# Human liver HepG2 cells are transiently transfected with multiple reporter transcription units (MRTUs) in 6-well plates using FuGene 6 reagent (Roche; 3 ml FuGene/1 mg DNA). The MRTU constructs are regulated by a cis-regulating element (promoter). […] A major difference between the CIS and TRANS system is that in CIS activities of endogenous TFs are measured, whereas the TRANS assay evaluates changes in activities of exogenous, chimeric NR-Gal4 proteins. […] At the end of 24 hour incubation, total RNA was isolated using TriZol reagent (Invitrogen). The isolated RNA is then reverse-transcribed using oligo(dT) primer and Mo-MLV reverse transcriptase (Invitrogen) with DNAse I (Ambion) treatment for 30 min. The one-tenth of the produced cDNA was amplified by PCR using Taq DNA polymerase (Invitrogen) and two reporter sequence-specific primers. The PCR products were fluorescently labeled by primer extension with 6-arboxyfluorescein (6-FAM) 5'-labeled reporter sequence-specific primer (2 min at 95 C, 20 s at 68 C and 10 min at 72 C) and these products were digested with 5U of HpaI (New England Biolabs) for 2h at 37 C. The fragments were purified using Qiaquick PCR columns (Qiagen), analyzed on an ABI 3130xL genetic analyzer (Applied Biosystems) with peak positions identified by using a set of X-rhodamine (ROX)-labeled MapMarker1000 molecular weight standards (BioVentures). The raw capillary electrophoresis data was processed using Attagraph software (Attagene).
Compound,outcome,AC50
CO[Si](C)(C)OC,inactive,–
CC1=CP(=O)(c2ccccc2)CC1 (stereo not given),inactive,–
CCCSSCCC,inactive,–
CC/C=C\CCOC(=O)c1ccccc1O,inactive,–
CCCC1CCCC(=O)O1 (stereo not given),inactive,–
CCCC(CC)c1ccccc1 (stereo not given),inactive,–
CC(=O)c1ccccc1O,inactive,–
Nc1ncnc2nc[nH]c12,inactive,–
CC(C)c1cccc(C(C)C)c1N,inactive,–
CC(C)(CO)C(O)C(=O)NCCCO (stereo not given),inactive,–
CCCCOCCOCCOC(C)=O,inactive,–
CCCCCCCCCCCCCC(=O)OC(C)C,inactive,–
O=C1CCCCCCCCCCCN1,inactive,–
CCC(C)C(=O)OC (stereo not given),inactive,–
C=CC(=O)NC(C)(C)C,inactive,–
CCOC(=O)c1ccc(C)cc1,inactive,–
CCCC/C=C/C=C\C=O,–,63.8 µM (active)
Nc1ccc(C(=O)OCCCOC(=O)c2ccc(N)cc2)cc1,inactive,–
C=CC(C)(O)CC/C=C(\C)CC (stereo not given),inactive,–
C=Cc1ccc(OC(C)=O)cc1,inactive,–

Compound,outcome,AC50
CCCCNS(=O)(=O)c1ccccc1,inactive,–
CCc1cccc(CC)c1,inactive,–
CC=C(C)C=CC=C(C)C,inactive,–
CCCCCCCCCCCCCc1ccccc1,inactive,–
CC(C)=NNC(N)=S,inactive,–
CCCCCC1=CCCC1=O,inactive,–
C1CCSC1,inactive,–
CCOC(=O)C1=NN(c2ccc(Cl)cc2Cl)C(C)(C(=O)OCC)C1 (stereo not given),inactive,–
CCCCCCCOC(=O)c1ccc(O)cc1,inactive,–
CCOB(OCC)OCC,inactive,–
C=CCCCCCCCCC=O,inactive,–
O=S(=O)(O)c1ccc(Nc2nc(Nc3ccc(C=Cc4ccc(Nc5nc(Nc6ccc(S(=O)(=O)O)cc6)nc(N(CCO)CCO)n5)cc4S(=O)(=O)O)c(S(=O)(=O)O)c3)nc(N(CCO)CCO)n2)cc1,inactive,–
CC1=CC(C)C(C=O)CC1 (stereo not given),inactive,–
CCCCCCCCCC[N+](C)(CCCCCCCCCC)CCC[Si](OC)(OC)OC,inactive,–
CCC1COC(=O)O1 (stereo not given),inactive,–
NNS(=O)(=O)c1ccc(Oc2ccc(S(=O)(=O)NN)cc2)cc1,inactive,–
COc1nccnc1CC(C)C,inactive,–
CCCCCCCCCC(C)=O,inactive,–
CC1(C)CC(O)CC(C)(C)N1[O],inactive,–
CCN(CC)c1cccc(C)c1,inactive,–
